Measured values taken from PubChem BioAssay (NCI).
Values joined by “and” are separate entries in the source; they are usually repeats but may differ in a detail not shown here. Equal entries are not always repeated. This is part of a sample that, as a whole, favours compounds with a hit. Of some 83,000 tested, about 20% had one in any assay.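 For each line, cells grew in 96-well plates with the test compound present at a single concentration for 48 hours.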 Unmarked numbers belong to inactive results. Active and inactive are the calls of the source. Rule for the calls: active = growth percent below 10; inactive = the rest.

tested on: NCI-H23 lung; assay: NCI-60 one-dose screen, 48 h (100 = growth as untreated, 0 = no growth, -100 = all killed); conditions: 10 µM unless noted

| Compound | growth |
| --- | --- |
| Cc1ccccc1NC(=O)c1cccc(NC(=O)CCl)c1 | 52.8% |
| O=C1Nc2ccccc2/C1=C\c1ccc(OCC(=O)c2ccc(Br)cc2)cc1 | 50.9% |
| CN1CCN(C(=O)Oc2cc3c(c4ccccc24)[C@H](CCl)CN3C(=O)c2cc3cc(OCCCN4CCC4)ccc3[nH]2)[C@@H]2CSSC[C@H]21 | -72% (active) |
| O=C(CSc1nc2sc3c(c2c(=O)n1-c1ccc(Cl)cc1)CCCC3)NNC(=O)c1ccc(F)cc1 | 73.7% |
| COC(=O)c1cc(C(C)=O)n2c3ccccc3c3ccccc3c12 | 78.1% |
| COc1ccc(NC(=O)Nc2nc3ccc([N+](=O)[O-])cc3s2)cc1 | -2.33% (active) |
| CN(C)CCCc1ccc(Nc2cnn(C)c(=O)c2Cl)cc1 | 98% |
| COc1ccc(NC2=C(I)C(=O)C(C)=C(C)C2=O)cc1 | 32.2% |
| CN(C(=O)CN1C(=O)/C(=C/c2ccco2)SC1=S)C1CCS(=O)(=O)C1 (stereo unspecified) | 100% |
| Cc1ccc(C(=O)C[n+]2cccc3c4ccccc4ccc32)cc1 | 27.4% |
| Cc1ccc(/C=C/C(=O)c2ccc(S(=O)(=O)NCCNc3nc(N(C)C)nc(N4CCOCC4)n3)cc2)cc1 | 95% |
| C=CCSc1nnc(-c2ccc(-c3nc4ccccc4[nH]3)cc2)o1 | 89.9% |
| Cc1ccc(Nc2nnc(-c3c[nH]c4ccccc34)o2)c(C)c1 | 16.2% |

tested on: NCI-H226 lung; assay: as above; conditions: 10 µM unless noted

| Compound | growth |
| --- | --- |
| COc1ccc(C(=O)c2c(N)c(C#N)cn2-c2ccc([N+](=O)[O-])cc2)cc1 | 102% |
| Fc1ccc(F)c(CNc2nc(SCCN3CCOCC3)nc3c2cnn3CC(Cl)c2ccc(Br)cc2)c1 (stereo unspecified) | 16.2% |
| COc1ccc(N=Nc2c(N)nn3c(N)c(C#N)c(-c4ccc(F)cc4)nc23)cc1 | 55% |
| COc1cc(CNC(=O)[C@]23CCC(C)(C)CC2C2=CCC4[C@@]5(C)CCC(OC(C)=O)C(C)(C)C5CC[C@@]4(C)[C@]2(C)CC3)ccc1OCc1cn(-c2ccc(Cl)cc2Cl)nn1 (stereo partly specified) | 94.8% |
| C/C(=N\Nc1ccc(C(=O)O)cc1)c1cnn(-c2cc(=O)[nH]c3ccc(C)cc23)c1C | 90.1% |
| N#Cc1cc(-c2ccnc(Nc3ccc(N4CCN(C5COC5)CC4)cc3)n2)ccc1N1CCCC1 | 71% |
| O=C(N/N=C/c1ccc(Cl)cc1)c1ccc(OCc2nc3ccc(Cl)cc3[nH]2)cc1 | 77.4% |
| COc1ccc(-c2nc3ccccc3n2CC(=O)N=Nc2c(O)[nH]c3ccc(Br)cc23)cc1 | 100% |
| Clc1ccccc1Nc1nnc(-c2c[nH]c3ccccc23)o1 | 43.9% |
| O=C(NC(=S)N1CCN(c2ncnc3c2cnn3-c2ccccc2)CC1)c1ccc(Br)cc1 | 60.6% |
| COc1ccc(/C=C/c2nc3ccccc3n3c(-c4cccc([N+](=O)[O-])c4)nnc23)cc1 | -14.8% (active) |
| CS(=O)(=O)Nc1cc(-c2ccc3ncnc(Nc4ccc(OCc5cccnc5)c(Cl)c4)c3c2)cnc1Cl | 23.8% |
| O=C1CCC(N2C(=O)c3cccc(NCCOCCOCCOCCC(=O)NCCCC(=O)NC(c4ccc5c(c4)OCO5)c4cc(Cl)c5cccnc5c4O)c3C2=O)C(=O)C1 (stereo unspecified) | 45% |
| COc1cc(/C=C/C(=O)c2cnn(-c3cc(=O)[nH]c4ccc(C)cc34)c2C)cc(OC)c1OC | -17.8% (active) |
| Cc1ccc(C(=O)Nc2cc(-n3cnc(F)c3)cc(C(F)(F)F)c2)cc1C#Cc1cnc2cccnn12 | 44.4% |
| COc1cc(/C=C/C(=O)c2cnn(-c3cc(=O)[nH]c4ccc(Br)cc34)c2C)cc(OC)c1OC | -28% (active) |
| CCCCCCCOc1ccc(S(=O)(=O)Nc2ccc(C)c(F)c2C(=O)O)cc1 | 88% |
| C#CCN(C)CCCOc1ccc(N(CC)C(=O)c2cc(C(C)C)c(O)cc2O)cc1Cl | -13.8% (active) |
| COC(=O)CSC1=C(C)C(=O)C(OC)=C(OC)C1=O | 93.1% |

| Compound | growth |
| --- | --- |
| Nc1cccc(-n2c(COc3ccc(I)cc3)nc3ccccc32)c1 | 57.2% and 109% |
| O=C(Nc1ccc(F)cc1)Nc1nc2ccc([N+](=O)[O-])cc2s1 | 1.42% (active) |
| CC(=O)Nc1cccc(-n2c(COc3ccc(I)cc3)nc3ccccc32)c1 | 68.3% and 113% |
| Cc1nc2sccn2c1-c1nnc(SCC(C)C)o1 | 62% |
| COc1ccc2[nH]cc(-c3cc4nc(-c5cn(C)c6ncc(Br)cc56)cc(N)n4n3)c2c1 | -31.6% (active) |
| Cc1nn(-c2ccccc2)c2ncn(CC(=O)N/N=C/c3ccccc3O)c(=O)c12 | 47.6% |
| Cc1ccccc1NC(=O)c1cccc(NC(=O)CCl)c1 | 42.4% |
| O=C1Nc2ccccc2/C1=C\c1ccc(OCC(=O)c2ccc(Br)cc2)cc1 | 71.6% |
| CN1CCN(C(=O)Oc2cc3c(c4ccccc24)[C@H](CCl)CN3C(=O)c2cc3cc(OCCCN4CCC4)ccc3[nH]2)[C@@H]2CSSC[C@H]21 | -22.4% (active) |
| O=C(CSc1nc2sc3c(c2c(=O)n1-c1ccc(Cl)cc1)CCCC3)NNC(=O)c1ccc(F)cc1 | 62.7% |
| COC(=O)c1cc(C(C)=O)n2c3ccccc3c3ccccc3c12 | 61.3% |
| COc1ccc(NC(=O)Nc2nc3ccc([N+](=O)[O-])cc3s2)cc1 | 6.28% (active) |
| CN(C)CCCc1ccc(Nc2cnn(C)c(=O)c2Cl)cc1 | 99% |
| COc1ccc(NC2=C(I)C(=O)C(C)=C(C)C2=O)cc1 | 78.1% |
| CN(C(=O)CN1C(=O)/C(=C/c2ccco2)SC1=S)C1CCS(=O)(=O)C1 (stereo unspecified) | 100% |
| Cc1ccc(C(=O)C[n+]2cccc3c4ccccc4ccc32)cc1 | 36.3% |
| Cc1ccc(/C=C/C(=O)c2ccc(S(=O)(=O)NCCNc3nc(N(C)C)nc(N4CCOCC4)n3)cc2)cc1 | 91.7% |
| C=CCSc1nnc(-c2ccc(-c3nc4ccccc4[nH]3)cc2)o1 | 95.5% |
| Cc1ccc(Nc2nnc(-c3c[nH]c4ccccc34)o2)c(C)c1 | 43.9% |
